# According to the supplement of paper PMC3334620:
# In all, about 33,000 sequences were measured (“E-score (-0.5 to 0.5)”: median about -0.053, highest 2% from about 0.37 on). What follows is part of a selection rich in the highest values, with near analogues and random picks from the rest.
# Target: Hap1 (UniProt P0CE41)
# Assay: PBM E-score (8-mer binding enrichment) (E-score (-0.5 to 0.5)); higher = stronger / more preferred TF binding
# Conditions: protein concentration: 200 nM; construct: GST-DNA-binding domain
# In short: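 Masliner-normalised scans of fluorescent anti-GST signal were the basis for scoring. That signal came from GST-tagged yeast transcription factors applied at about 100-200 nM to double-stranded universal all-10-mer Agilent arrays on fresh or once-stripped slides. Each ungapped eight-base word, pooled with its reverse complement, received an E-score from the Universal PBM Analysis Suite.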
# Sequence of UniProt P0CE41 (P0CE41 whole entry): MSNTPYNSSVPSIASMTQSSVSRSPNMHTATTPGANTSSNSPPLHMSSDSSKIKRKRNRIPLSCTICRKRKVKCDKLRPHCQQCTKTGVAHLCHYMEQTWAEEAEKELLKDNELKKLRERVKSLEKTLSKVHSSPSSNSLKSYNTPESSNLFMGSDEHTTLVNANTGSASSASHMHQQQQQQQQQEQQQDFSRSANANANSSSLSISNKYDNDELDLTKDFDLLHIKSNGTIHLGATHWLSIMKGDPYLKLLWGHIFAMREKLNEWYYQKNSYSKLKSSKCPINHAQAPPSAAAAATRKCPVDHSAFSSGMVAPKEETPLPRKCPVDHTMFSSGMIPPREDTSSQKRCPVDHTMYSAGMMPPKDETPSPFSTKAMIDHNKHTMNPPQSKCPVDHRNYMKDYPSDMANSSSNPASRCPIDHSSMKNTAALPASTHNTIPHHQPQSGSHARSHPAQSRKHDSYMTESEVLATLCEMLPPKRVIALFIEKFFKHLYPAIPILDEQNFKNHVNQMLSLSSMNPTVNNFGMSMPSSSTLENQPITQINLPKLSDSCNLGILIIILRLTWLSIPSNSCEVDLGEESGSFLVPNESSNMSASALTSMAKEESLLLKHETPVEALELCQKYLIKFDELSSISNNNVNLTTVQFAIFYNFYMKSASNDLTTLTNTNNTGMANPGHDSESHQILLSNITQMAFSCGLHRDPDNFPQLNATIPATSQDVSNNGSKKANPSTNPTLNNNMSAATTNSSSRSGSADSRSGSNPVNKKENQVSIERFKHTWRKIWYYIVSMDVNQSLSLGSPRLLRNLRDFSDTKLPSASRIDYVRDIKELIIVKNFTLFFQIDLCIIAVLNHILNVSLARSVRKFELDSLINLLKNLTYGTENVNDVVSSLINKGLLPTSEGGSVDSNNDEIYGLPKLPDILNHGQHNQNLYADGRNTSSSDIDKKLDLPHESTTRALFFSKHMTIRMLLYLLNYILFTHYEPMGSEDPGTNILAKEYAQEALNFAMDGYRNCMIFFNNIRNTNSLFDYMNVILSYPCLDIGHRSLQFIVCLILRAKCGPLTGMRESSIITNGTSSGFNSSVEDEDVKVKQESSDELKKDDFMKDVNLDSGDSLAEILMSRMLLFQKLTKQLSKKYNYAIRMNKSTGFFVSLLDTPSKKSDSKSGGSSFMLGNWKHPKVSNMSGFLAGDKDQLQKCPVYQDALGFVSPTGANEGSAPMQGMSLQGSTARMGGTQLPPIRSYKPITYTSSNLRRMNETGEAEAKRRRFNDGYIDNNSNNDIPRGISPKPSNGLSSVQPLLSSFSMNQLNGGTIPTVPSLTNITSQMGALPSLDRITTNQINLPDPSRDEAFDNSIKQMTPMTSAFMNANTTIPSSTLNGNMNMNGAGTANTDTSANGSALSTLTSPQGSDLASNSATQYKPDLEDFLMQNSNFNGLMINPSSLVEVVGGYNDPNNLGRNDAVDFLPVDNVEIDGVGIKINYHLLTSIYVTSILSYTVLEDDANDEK
row,Sequence,PBM E-score
1,ACTGTCAG,-0.224
2,GCGGATAA,0.294
3,TATCTCAA,-0.0851
4,GCCGAGGA,0.294
5,AATTCCGC,0.336
6,GTACGGTA,0.0448
7,CGCGGATA,0.309
8,CATTTGCC,-0.0698
9,CCTTTGGA,-0.215
10,CCGGGCTC,0.243
11,AACCTATC,-0.00501
12,AAGTCCTG,-0.0784
13,ACGGACGA,0.359
14,AGACTAAG,-0.103
15,GACGGACA,0.325
16,AGCCCTTG,-0.311
17,GAAAATCC,0.167
18,TAATCGGA,0.317
19,CCGCCGGA,0.402
20,ATCCGAGC,0.356
21,GCCCGAGA,0.391
22,ATGACCGG,0.276
23,GGCCCGTA,0.281
24,ACGGAGAC,0.285
25,CTGCGAGA,-0.215

row,Sequence,PBM E-score
1,AAAAGGAA,0.0913
2,CGTTCCGA,0.123
3,ATTATCCG,0.391
4,ACCTCGGA,0.384
5,CGCTTTGA,0.0268
6,AAGCAATA,-0.0998
7,CCGGCCCG,0.434
8,ACTCCGAC,0.353
9,AACGTCCA,-0.0731
10,AGTATGTA,-0.162
11,CATTAGCA,-0.142
12,GCACGATA,0.0171
13,CCTATGCG,0.00275
14,AGCGGCCG,0.325
15,GATAGTGC,-0.0408
16,CTAAATCC,0.386
17,ACATTGGA,-0.0771
18,CAGCTCCG,0.299
19,GTCCGGCA,0.35
20,CCACTGAG,-0.235
21,GTTCCATA,-0.0357
22,TATCGGGA,0.393
23,TAGCCGAA,0.314
24,ACATTCCC,0.0549
25,CCCGGCCC,0.341

row,Sequence,PBM E-score
1,CTTCTGAC,-0.224
2,CAGACCAG,0.0149
3,CGGGCCTA,0.383
4,ATCGGGTA,0.283
5,CGCCGGGC,0.332
6,TATCGGCA,0.425
7,GTCCGTTA,0.444
8,GGTGATAC,0.14
9,GGACCGGA,0.406
10,CCCCCAAG,-0.195
11,GCCGGAAC,0.371
12,AATCCGCG,0.244
13,CCGCCCGG,0.411
14,GCGATTCC,0.211
15,ATCCGGGG,0.399
16,AACCCGAG,0.317
17,GGCACGCC,-0.0738
18,TATCCAGA,-0.0797
19,GCTTCATA,-0.0731
20,ACTCCGCG,0.371
21,TAGCTTGA,-0.226
22,CGGAAAAC,0.346
23,ATCCCCGG,0.426
24,GGAACACA,-0.109
25,CCGGTCCG,0.42

row,Sequence,PBM E-score
1,AATACTTG,-0.112
2,ACGCAAAG,-0.0974
3,ATGTGACG,-0.166
4,CTCCTGGA,-0.254
5,CATCGGGA,0.223
6,GCCCGAAA,0.342
7,GGCCGTTA,0.333
8,CGCCATCC,-0.00934
9,CTACTAGC,0.0698
10,AACGCGCG,0.13
11,TAAGCCGA,0.382
12,AATCCCGG,0.397
13,GGCTCCGA,0.221
14,GCGGTATA,0.0943
15,ATGAAGTG,-0.133
16,AGTAGCAG,-0.173
17,ATTTTCCC,0.123
18,CCCGGCCG,0.405
19,TCGGAACA,0.349
20,CCGGGGAA,0.372
21,CCGCCGAA,0.38
22,CTACATGA,-0.187
23,ATCCCCGC,0.371
24,CACCGAAA,0.261
25,GCGGTGTA,-0.063

row,Sequence,PBM E-score
1,AGCCGGAG,0.404
2,TCCGGAGA,0.442
3,AACTGTCA,-0.212
4,AAGCCTAA,-0.0872
5,CGGGGGAA,0.354
6,GCCGGGGA,0.392
7,TGGGATAA,-0.0448
8,GAGTCGCC,-0.0011
9,ACCTTATC,0.139
10,CATAACCG,0.133
11,AGGGAATA,0.127
12,AACGGTAG,-0.00937
13,CACCGAAG,0.245
14,ACTACGGA,0.238
15,GGGTAATA,-0.00588
16,TACTCGGA,0.312
17,AGGTCCGC,0.33
18,AGGCAATA,-0.181
19,TCCCCCGA,0.393
20,CACGATAG,-0.138
21,CCCGGACG,0.388
22,AACCTGTG,-0.315
23,CGGTGAGC,0.0638
24,ATACCGGG,0.416
25,AGCCAGCA,-0.268

row,Sequence,PBM E-score
1,CAATCCGA,0.241
2,CCGCGGAG,0.352
3,TACTTAGA,-0.362
4,ACCGAGAA,0.271
5,CTGGACAA,-0.215
6,AAAGGTGG,-0.156
7,TGTCGAAA,-0.229
8,CCCCGGGA,0.348
9,ACGATCCG,0.302
10,GACCGACC,0.266
11,ACGTTATC,0.17
12,CCGGCTAA,0.331
13,ACGGATAG,0.11
14,ATCGGGGG,0.349
15,CGGCCAAG,0.195
16,ACGATAGG,0.0214
17,CGGACCTA,0.425
18,GTGCTGCA,0.0816
19,CGTCGGAG,0.313
20,GTCCTAGA,-0.246
21,CTATCGCC,0.102
22,ATAGAGGA,-0.186
23,CTCACACC,-0.15
24,ACGGCCGC,0.228
25,GGAAATAA,0.413

row,Sequence,PBM E-score
1,AGGGGGAC,-0.213
2,GATCGGAA,0.325
3,AGATTCTG,-0.14
4,CCACCGGA,0.432
5,AACCAACG,-0.104
6,ACACCGGC,0.341
7,GTCCGCTA,0.37
8,CGGCCGAC,0.415
9,CGAGCGGA,0.37
10,ACCCCGAG,0.348
11,AATCCGTA,0.219
12,GATCGAAA,0.121
13,CGGGATTC,0.292
14,CCCCCGGG,0.324
15,GAGCCGCA,-0.0121
16,GCAACCCC,0.0182
17,ATTCGCCG,0.295
18,CTCAGCTA,-0.214
19,GGCAAGGA,-0.0722
20,CAACTCCC,0.0886
21,GGTCCCGA,0.231
22,TCGTTCAA,-0.246
